Screening data from PubChem BioAssay.
Bst PK mod = modulators of Bacillus stearothermophilus pyruvate kinase; purified pyruvate kinase, luminescence ATP production; ribose 5-phosphate activator present at AC10; Potency, µM; 1.2% of 51,000 active; in the data active = potency below about 11 µM; inconclusive = mostly about 12 µM to 25 µM;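 the screen sought inhibitors and activators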;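 also: scaled between full activation by ribose 5 phosphate and full inhibition by luteolin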
Ub-GFP proteasome = inhibits proteasome, raising ubiquitin-GFP reporter fluorescence | Ubiquitin-GFP reporter cells, proteasome inhibition, GFP fluorescence; response scale: untreated = 0%, 10 µM MG-132 = 100% | Potency, µM (doses to about 45.9 µM), without a hit: at the highest dose activation (GFP accumulation), usual class: activators | 67,000 tested, under 10 active; active = well fitted activation curve with a large enough effect, not every such curve was filed as active; inconclusive = small, poorly fitted or top-dose-only effect, or another doubt; inactive = no such curve, though single readings can be large or run the other way
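U2OS Ub(G76V)-GFP reporter; O/N plating, 0.5% FBS; cpd 46 uM–2.9 nM, 4 h, 37 °C; GFP+ cell count, 488/515 nm; norm. to basal vs 10 uM MG-132; CRC fit.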
TSHR ag = agonists of human thyroid stimulating hormone receptor; P16473; HEK293-CNG-TSHR cells (CNG channel as cAMP sensor), membrane potential dye, cAMP; Potency, µM (top dose mostly 57.1 µM), for the others: at the top dose activation, actives largely listed as activators; 0.48% of 73,000 active; AID 926; active = well fitted activation curve with a large enough effect in the main read-out, with a control signal flat, not every such curve was filed as active; inconclusive = small, poorly fitted or top-dose-only effect, or a change in a side signal; inactive = no such curve, though single readings can be large or run the other way; % of control where 0% means no effect;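 also: the control signal comes from parental cells without the receptor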
Target sequence (P16473 whole entry, looked up): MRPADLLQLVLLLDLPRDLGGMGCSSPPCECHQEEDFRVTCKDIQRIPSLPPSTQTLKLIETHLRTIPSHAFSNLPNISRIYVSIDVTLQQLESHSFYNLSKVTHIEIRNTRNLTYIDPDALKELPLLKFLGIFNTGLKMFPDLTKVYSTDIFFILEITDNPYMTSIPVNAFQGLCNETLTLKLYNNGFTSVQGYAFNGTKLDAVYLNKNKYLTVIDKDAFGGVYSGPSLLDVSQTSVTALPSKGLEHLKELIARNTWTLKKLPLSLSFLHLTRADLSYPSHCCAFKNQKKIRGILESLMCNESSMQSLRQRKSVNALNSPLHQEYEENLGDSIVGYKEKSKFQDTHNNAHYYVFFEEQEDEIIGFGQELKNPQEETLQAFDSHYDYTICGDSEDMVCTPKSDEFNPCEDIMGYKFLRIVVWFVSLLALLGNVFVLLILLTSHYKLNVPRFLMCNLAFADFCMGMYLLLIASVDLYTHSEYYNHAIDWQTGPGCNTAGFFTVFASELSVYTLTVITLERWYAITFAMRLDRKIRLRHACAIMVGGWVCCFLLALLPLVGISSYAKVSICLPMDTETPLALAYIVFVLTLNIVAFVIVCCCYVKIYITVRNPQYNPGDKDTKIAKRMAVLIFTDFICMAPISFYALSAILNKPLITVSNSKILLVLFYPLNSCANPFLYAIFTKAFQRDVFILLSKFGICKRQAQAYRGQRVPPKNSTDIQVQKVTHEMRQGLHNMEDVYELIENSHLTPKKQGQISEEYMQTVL
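HEK 293 cells stably expressing TSHR and a cAMP-gated CNG channel; parental CNG-only cells as counterscreen. Cells preloaded 60 min with membrane potential dye plus 100 uM RO 20-1724, then compound 30 min; fluorescence read at 590 nm.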
HEK293 cAMP ctrl = counter-screen for TSHR agonists: cAMP increase in parental HEK293; parental HEK293 CNG cAMP sensor, membrane potential fluorescence; Potency, µM (doses to about 57.1 µM), without a hit: at the top dose activation, usual class: activators; 2.5% of 73,000 active; AID 938; also: % of control where 0% means no effect; nearly all actives have a fitted effect of over 55% in size
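Parental HEK 293 cells stably expressing a modified CNG channel (no TSHR) report cAMP rise as membrane depolarization. Membrane potential dye with 100 uM RO 20-1724 was loaded for 60 min at room temperature, then compound added for 30 min; fluorescence read at 590 nm.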
USP2a inhib = USP2a (human) protease inhibition; USP2a enzymatic assay, qHTS inhibition; 0.1% of 60,000 active; Potency, µM (top dose mostly 38.3 µM), for the others: at the top dose activity change, negative = inhibition, usual class: inhibitors; AID 927; also: nearly all actives have a fitted effect of over 60% in size
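USP2 core (20 nM final) was preincubated with compound for 30 min at RT in 20 mM Tris-HCl pH 8.0, 2 mM CaCl2, 2 mM beta-mercaptoethanol; Ub-PLA2 (20 nM) plus NBD C6-HPC (20 uM) then added, fluorescence read after 2.5 h.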
GBA mod = human lysosomal glucosylceramidase modulation | purified enzyme, resorufin glucoside fluorescence (screen aimed at inhibitors), 20 min | Potency, µM | 1.1% of 48,000 active | AID 360; in the data active = potency below about 15 µM; inconclusive = mostly about 16 µM to 33 µM;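 also: the screen sought inhibitors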
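Normal human glucocerebrosidase (0.2 nM final) was assayed with resorufin β-D-glucopyranoside (30 uM final) in 50mM citric acid/KH2PO4, 10mM sodium taurocholate, 0.01% tween-20, pH 5.9. Compounds were titrated; fluorescence (Ex 548, Em 600) read after 20 min at RT.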
Starred values were filed as active, the others as inactive; i = inactive; ? = inconclusive; / = no result shown; [ ] = remark or other dose. The list is not random: actives were taken first. Their share in the collection is about 4.1%. Unless noted, calls follow the shape of the dose curve; as a rule, active = well fitted curve in the direction sought with a large enough effect; inconclusive = small, poorly fitted or top-dose-only effect, or another doubt; inactive = no such curve, though single readings can be large; an effect the other way counts as inactive or inconclusive. Potency is read from the fitted curve at half-maximal effect.

SMILES	Bst PK mod	Ub-GFP proteasome	TSHR ag	HEK293 cAMP ctrl	USP2a inhib	GBA mod
O=C(OCC1CO1)C1CCCCC1C(=O)OCC1CO1 (centres undefined)	/	/	20%	25%	/	/
Cc1ccc(C(=N)c2ccccc2Cc2cccc3ccccc23)c2ccccc12	/	0%[9.17 µM]	3%[11.4 µM]	9%[11.4 µM]	/	/
O=C1C(C=Nc2ccccc2O)=C(O)c2ccccc21	7.3*	-5%	-10%	4%	-5%	>77
O=c1oc2ccccc2n1CSc1nc2ccccc2s1	>57	17%	?	25µM*	-12%	>77
CC(=O)C1=C(C)NC(SCC(=O)c2ccccc2)=C(C#N)C1CC(C)C (centres undefined)	>57	5%	10µM*	3%	12%	>77
Oc1ccccc1Nc1ncnc2c1oc1ccccc12	>57	3%	7%	12%	-20%	>77
OCC1O[C@H](OC2C(CO)O[C@@](O)(CO)C2O)C(O)C(O)C1O (some centres undefined)	/	/	/	/	-17%	/
CCCn1c(SCC(=O)N2CCN(c3ccccc3)CC2)nc2ccccc2c1=O	>57	2%	5µM*	27%	5%	>77
O=C(NC1CCCC1)c1cc(-c2cccs2)on1	>11	-12%	3%	26%	4%	>77
Cc1cccc(C)c1OCC(=O)Nc1cccc(-c2nnc(-c3ccccc3)o2)c1	>26	/	/	/	/	/
O=C(c1ccc2c(c1)OCO2)N1CCN(c2ccc(Cl)cc2)CC1	/	-4%	/	6%	/	/
CC(C)Cn1c(SCC(=O)c2ccc(Cl)s2)nnc1-c1ccco1	>57	2%	?	20µM*	5%	>77
Cn1c(=O)c2c(nc(CN3CCN(c4cccc(Cl)c4)CC3)n2CCc2ccccc2)n(C)c1=O	>57	2%	?	7.9µM*	33%	>77
COC(=O)c1ccc2c(=O)n(C3CCCCC3)c(SCC#N)nc2c1	>57	-3%	?	20µM*	11%	/
Cc1ccc(-n2nnc3c(=O)n(Cc4cc(C)ccc4C)cnc32)cc1	>57	0%	?	20µM*	2%	>77
CO[C@@H](NC(N)=O)C(=O)O	/	1%[9.17 µM]	/	9%[11.4 µM]	/	/
O=S(=O)(c1ccc(S(=O)(=O)N2CCCC2)cc1)N1CCCCCC1	>57	-3%	-4%	3%	48%	>77
CCc1nnc(NC(=O)c2ccc(S(=O)(=O)N(CC)Cc3ccccc3)cc2)o1	>57	-4%	1%	1%	33%	14*
Cc1ccc(S(=O)(=O)N2C(=O)CCC2C(=O)Nc2ccc3c(c2)OCCO3)cc1 (centres undefined)	2.3*	3%	7%	5%	6%	>77
COCCN(CCOC)c1ncc(Cl)c(C(=O)c2c(C)cc3ccccn23)n1	>57	-6%	?	32µM*	-9%	>77
Cc1cccc(-n2nnnc2SCC(=O)NCCN2C(=O)CSC2=O)c1	>57	-1%	0%	3%	6%	>77
Cc1nc2ccccc2c(=O)n1NC(=O)c1c(O)c2ccccc2n(C)c1=O	/	14%	-4%	-7%	4%	/
O=C(NCCO)c1ccc(-n2c(=O)c(=O)[nH]c3ccccc32)cc1	/	/	-1%	-8%	/	/
COc1ccc(-c2ccc3c(n2)CCCN3C[C@H](O)CN2CCCc3nc(C)c(C)cc32)cc1	/	/	-11%[11.4 µM]	-7%[11.4 µM]	/	/
Cc1cccc(CNc2ncncc2-c2ccc(C(=O)N(C)C)cc2)c1	/	10%	13%	7%	8%	/
SMILES	Bst PK mod	Ub-GFP proteasome	TSHR ag	HEK293 cAMP ctrl	USP2a inhib	GBA mod
Cc1cc(C)c(S(=O)(=O)Nc2ccccc2C(=O)O)cc1C	/	/	7%	-16%	/	/
CN1CCN(S(=O)(=O)c2ccc(NC(=O)c3ccc(F)cc3)cc2)CC1	>57	-1%	-1%	7%	4%	14*
Cc1noc(C)c1-c1nccc(NCc2cccs2)n1	/	-3%	/	14%	-23%	/
Cc1ccc(S(=O)(=O)N2CCN(CCO)CC2)cc1-c1nnc2c3ccccc3c(C)nn12	>57	0%	16µM*	8%	15%	>77
Cc1ccc(C)c(CSc2nnc(-c3cccnc3)n2N)c1	>57	4%	24%	0%	12%	4.2*
Oc1ccc2cccnc2c1	>57	-1%	2%	-4%	1%	>77
O=C(Nc1ccc2c(c1)OCCO2)C1CCN(S(=O)(=O)c2cccc3nsnc23)CC1	9.3*	1%	-7%	-7%	1%	>77
CCOc1ccccc1NC(=O)c1cc(Cl)ccc1NC(=O)c1ccco1	>57	-3%	?	25µM*	2%	>77
CCn1c(SCC(=O)N2CCCc3ccccc32)nc2ccccc2c1=O	>57	1%	?	10µM*	/	>77
O=c1c(-c2cc(F)cc(F)c2)nc2cnc(N3CCNCC3)nc2n1CCc1ccccc1	/	-1%	?	?	105%	/
Cc1noc(C)c1CSc1ccccc1C(=O)N1CCN(c2ccccc2)CC1	>57	-4%	3.2µM*	21%	9%	>77
Cc1ccc(C)c(N2CCN(S(=O)(=O)c3ccc4c(c3)OCCO4)CC2)c1	>57	-3%	25µM*	29%	146%	?
COc1ccc(NC(=O)c2cc3n(n2)C(C(F)(F)F)CC(c2ccco2)N3)cc1 (centres undefined)	>57	-3%	-7%	-1%	9%	>77
Cc1ccc(CNC(=O)[C@H](C)[C@@H]2C[C@@]2(C)[C@@H](NC(=O)OCc2ccccc2)c2ccccc2)c(F)c1F	/	/	0%	12%	/	/
COc1cccc(NC(=O)c2ccccc2-c2nc(-c3ccc(F)cc3)no2)c1	>57	1%	?	32µM*	0%	>77
CC1=C(C(=O)OCc2ccccc2)C(c2ccco2)C2=C(CC(C)(C)CC2=O)N1 (centres undefined)	/	-13%	/	12%	24%	/
c1csc(CCNc2ncnc3sc4c(c23)CCC4)c1	/	-14%	?	20µM*	/	/
O=C(NCCN1CCOCC1)c1ccc2c(c1)ncn2C1CCCCC1	>57	-2%	2%	5%	10%	15*
CCCOc1ccccc1Cn1c(=O)oc2ccc(C)cc21	>57	0%	?	13µM*	-11%	>77
Cc1cc(C2(c3cc(C)c(O)cc3C)OS(=O)(=O)c3ccccc32)c(C)cc1O	/	/	3%	28%	/	/
N#Cc1cc2c(nc1SCc1cccnc1)CCCCC2	>57	-6%	?	10µM*	-6%	>77
Cc1ccc(-n2ncc3c(=O)[nH]c(SCC(=O)N4CCN(c5ccccc5)CC4)nc32)cc1	>57	-2%	?	?	15%	>77
CC(C)[C@@H]1OC(=O)C=CC=CC=CC=CC=CC[C@@H](O)[C@H](C)[C@@H](O)C[C@H](O)C[C@H](O)C[C@H](O)C[C@H](O)C[C@H](O)C[C@H](O)C=C[C@@H]1C	/	2%[9.17 µM]	-4%[11.4 µM]	-7%[11.4 µM]	/	/
COC(=O)[C@@]1(Cc2ccccc2)[C@H]2c3cc(C(=O)N4CCCC4)n(Cc4ccc(OC)c(OC)c4)c3C[C@H]2CN1C(=O)c1ccccc1	/	/	?	3.2µM*	/	/
Cc1cc(N2CCOCC2)nc2ccc(NC(=O)CCC(=O)N3CCCCC3)cc12	>11	-1%	3%	-2%	9%	2.4*
